Measured values published in PMC5540273 (PLoS ONE, 2017).

System: CAMK2A
Settings: concentration: 1 μM, replicates: in singlicate; n = 1
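Also: KINOMEscan kinase panel screen.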

| Compound | %Inh [%] |
| --- | --- |
| CN1C(=O)C(Nc2ccc(Cl)c(C(=O)O)c2)=C(c2ccc(Cl)cc2)C1=O [SB-404290] | 17 |
| Cc1cccc(-c2nc(-c3ccc(S(C)(=O)=O)cc3)sc2-c2ccnc(NCCc3ccccc3)c2)c1 | 0 |
| COc1cccc(-c2cc(-c3c[nH]nc3-c3ccccn3)ccn2)c1 [GW680338] | 0 |
| Cl.NC(=O)c1cccc(Nc2nccc(Nc3ccc(Oc4cccc(Cl)c4)c(Cl)c3)n2)c1 [GW659008] | 0 |
| Cn1ccc2ncnc(Oc3ccc(NC(=O)Nc4ccccc4)cc3)c21 | 0 |
| Cc1ccc(C(=O)Nc2ccc(Nc3ccnc4cc(-c5ccccn5)ccc34)cc2O)cc1.Cl [GW440146] | 0 |
| Cc1c(O)cccc1Nc1ccnc2ccc(C(F)(F)F)cc12.Cl [GW466413] | 0 |
| CC(C)(C)c1ccc(C(=O)Nc2cn3cc(-c4cccnc4)ccc3n2)cc1 | 6 |
| CC1=C(C(=O)Nc2cc3cn[nH]c3cc2F)C(c2ccc(C(F)(F)F)cc2)CC(=O)N1 (stereo not shown) [GSK429286] | 0 |
| Cl.c1ccc(-c2n[nH]cc2-c2ccnc(-c3ccc(CN4CCOCC4)cc3)c2)nc1 [GW776245] | 2 |
| Cc1cccc(-c2cc(Nc3ccncc3)c3ccccc3n2)n1 [GSK223675] | 0 |
| Cc1cccc(-c2nc(Nc3ccncc3)c3ccccc3n2)n1 [GW855857] | 6 |
| COc1ccc2nc(-c3cccc(C)n3)nc(Nc3ccncc3)c2c1 [GSK204919] | 0 |
| COc1ccc(C2=C(Nc3cccc(C(=O)O)c3)C(=O)NC2=O)cc1 [SB-390765] | 5 |
| COc1ccc(Nc2nccc(-c3cccc(NC(=O)c4cc5cc(F)ccc5[nH]4)c3)n2)cc1 [GSK1229782] | 0 |
| CCCc1ccc(S(=O)(=O)NC2CCN(c3ccnc(Nc4ccc(F)cc4)n3)C2)cc1 (stereo not shown) [GSK1379715] | 0 |
| CSc1nn2c(=O)cc(N3CCOCC3)nc2n1Cc1cccc(C(F)(F)F)c1C [GSK2363608] | 0 |
| CC(=O)Nc1nc2cnc(Nc3cc(NC(=O)c4cccc(CCC#N)c4)ccc3C)nc2s1 | 20 |

| Compound | %Inh [%] |
| --- | --- |
| Cc1ccc(NC(=O)Nc2cc(C(C)(C)C)nn2-c2ccccc2)cc1 [GSK1014915] | 0 |
| Cc1cccc(-c2nc(Nc3ccc4[nH]ncc4c3)c3ccccc3n2)n1 [GW857175] | 15 |
| Cc1cccc(-c2nc(C)cc(Nc3ccncc3)n2)n1 [GSK257997] | 0 |
| CS(=O)(=O)c1ccc(-c2nc3n(c2-c2ccncc2)CCC3)cc1 [SKF-105942] | 0 |
| O=C(Nc1ccc2c(c1)OCO2)NC1CCN(c2ccnc(Nc3ccc(F)cc3)n2)C1 (stereo not shown) [GSK1379724] | 0 |
| O=c1cc(N2CCOCC2)nc2n(Cc3cccc(Cl)c3Cl)ccn12 [GSK2286295] | 0 |
| COC(=O)c1c(-c2ccccc2)c2cc(OC)ccc2c(=O)n1Cc1ccccc1 | 15 |
| O=C(Nc1ccccc1)Nc1cccc(Oc2ccc3nccn3n2)c1 | 0 |
| Fc1cc(Cl)ccc1Nc1ccnc2cc(I)ccc12 [GW551191] | 0 |
| Cc1ccc(NC(=O)Nc2cccc(Cl)c2)cc1-c1ccc(C(=O)Nc2ccncc2)cc1 [GSK1398468] | 0 |
| O=C(O)COc1ncnc2cc(-c3ccc4[nH]ncc4c3)sc12 | 0 |
| Cn1ccc2ncnc(Oc3cccc(C(=O)Nc4ccccc4)c3)c21 | 1 |
| Cc1ccccc1-n1cnc2c(N)ncnc21 [SKF-97510] | 24 |
| COc1cc2ncnc(Nc3ccc4nc(-c5ccccc5)[nH]c4c3)c2cc1OC.Cl [GW282450] | 0 |
| Cl.O=C(Nc1cccc(-c2nn3ncccc3c2-c2ccnc(Nc3cccnc3)n2)c1)c1c(F)cccc1F [GSK312879] | 0 |
| NC(=O)c1nnc2ccccc2c1N | 0 |
| CN(C)CCN(C)C(=O)c1cc(-c2ccncc2)c(-c2ccc(Cl)c(O)c2)o1.Cl.Cl [SB-710397] | 0 |

System: CAMK2B
Settings: concentration: 1 μM, replicates: in singlicate; n = 1

| Compound | %Inh [%] |
| --- | --- |
| CN1C(=O)C(Nc2ccc(Cl)c(C(=O)O)c2)=C(c2ccc(Cl)cc2)C1=O [SB-404290] | 0 |
| Cc1cccc(-c2nc(-c3ccc(S(C)(=O)=O)cc3)sc2-c2ccnc(NCCc3ccccc3)c2)c1 | 0 |
| COc1cccc(-c2cc(-c3c[nH]nc3-c3ccccn3)ccn2)c1 [GW680338] | 0 |
| Cl.NC(=O)c1cccc(Nc2nccc(Nc3ccc(Oc4cccc(Cl)c4)c(Cl)c3)n2)c1 [GW659008] | 0 |
| Cn1ccc2ncnc(Oc3ccc(NC(=O)Nc4ccccc4)cc3)c21 | 0 |
| Cc1ccc(C(=O)Nc2ccc(Nc3ccnc4cc(-c5ccccn5)ccc34)cc2O)cc1.Cl [GW440146] | 0 |
| Cc1c(O)cccc1Nc1ccnc2ccc(C(F)(F)F)cc12.Cl [GW466413] | 0 |
| CC(C)(C)c1ccc(C(=O)Nc2cn3cc(-c4cccnc4)ccc3n2)cc1 | 7 |
| CC1=C(C(=O)Nc2cc3cn[nH]c3cc2F)C(c2ccc(C(F)(F)F)cc2)CC(=O)N1 (stereo not shown) [GSK429286] | 0 |
| Cl.c1ccc(-c2n[nH]cc2-c2ccnc(-c3ccc(CN4CCOCC4)cc3)c2)nc1 [GW776245] | 5 |
| Cc1cccc(-c2cc(Nc3ccncc3)c3ccccc3n2)n1 [GSK223675] | 0 |
| Cc1cccc(-c2nc(Nc3ccncc3)c3ccccc3n2)n1 [GW855857] | 0 |
| COc1ccc2nc(-c3cccc(C)n3)nc(Nc3ccncc3)c2c1 [GSK204919] | 0 |
| COc1ccc(C2=C(Nc3cccc(C(=O)O)c3)C(=O)NC2=O)cc1 [SB-390765] | 0 |
| COc1ccc(Nc2nccc(-c3cccc(NC(=O)c4cc5cc(F)ccc5[nH]4)c3)n2)cc1 [GSK1229782] | 0 |
| CCCc1ccc(S(=O)(=O)NC2CCN(c3ccnc(Nc4ccc(F)cc4)n3)C2)cc1 (stereo not shown) [GSK1379715] | 0 |
| CSc1nn2c(=O)cc(N3CCOCC3)nc2n1Cc1cccc(C(F)(F)F)c1C [GSK2363608] | 0 |
| CC(=O)Nc1nc2cnc(Nc3cc(NC(=O)c4cccc(CCC#N)c4)ccc3C)nc2s1 | 0 |

| Compound | %Inh [%] |
| --- | --- |
| Cc1ccc(NC(=O)Nc2cc(C(C)(C)C)nn2-c2ccccc2)cc1 [GSK1014915] | 0 |
| Cc1cccc(-c2nc(Nc3ccc4[nH]ncc4c3)c3ccccc3n2)n1 [GW857175] | 3 |
| Cc1cccc(-c2nc(C)cc(Nc3ccncc3)n2)n1 [GSK257997] | 0 |
| CS(=O)(=O)c1ccc(-c2nc3n(c2-c2ccncc2)CCC3)cc1 [SKF-105942] | 0 |
| O=C(Nc1ccc2c(c1)OCO2)NC1CCN(c2ccnc(Nc3ccc(F)cc3)n2)C1 (stereo not shown) [GSK1379724] | 0 |
| O=c1cc(N2CCOCC2)nc2n(Cc3cccc(Cl)c3Cl)ccn12 [GSK2286295] | 0 |
| COC(=O)c1c(-c2ccccc2)c2cc(OC)ccc2c(=O)n1Cc1ccccc1 | 0 |
| O=C(Nc1ccccc1)Nc1cccc(Oc2ccc3nccn3n2)c1 | 0 |
| Fc1cc(Cl)ccc1Nc1ccnc2cc(I)ccc12 [GW551191] | 0 |
| Cc1ccc(NC(=O)Nc2cccc(Cl)c2)cc1-c1ccc(C(=O)Nc2ccncc2)cc1 [GSK1398468] | 0 |
| O=C(O)COc1ncnc2cc(-c3ccc4[nH]ncc4c3)sc12 | 0 |
| Cn1ccc2ncnc(Oc3cccc(C(=O)Nc4ccccc4)c3)c21 | 0 |
| Cc1ccccc1-n1cnc2c(N)ncnc21 [SKF-97510] | 14 |
| COc1cc2ncnc(Nc3ccc4nc(-c5ccccc5)[nH]c4c3)c2cc1OC.Cl [GW282450] | 0 |
| Cl.O=C(Nc1cccc(-c2nn3ncccc3c2-c2ccnc(Nc3cccnc3)n2)c1)c1c(F)cccc1F [GSK312879] | 0 |
| NC(=O)c1nnc2ccccc2c1N | 0 |
| CN(C)CCN(C)C(=O)c1cc(-c2ccncc2)c(-c2ccc(Cl)c(O)c2)o1.Cl.Cl [SB-710397] | 0 |
